DT40 TDP1 CPT: growth inhibition of DT40 Tdp1-/-;hTDP1 cells with camptothecin (screen for TDP1 inhibitors); Potency, µM (doses to about 46.2 µM), for the others: top-dose activity change, negative = growth inhibition, most hits filed as inhibitors; chicken DT40 Tdp1-/-;hTDP1 cells + 20 nM CPT, ATP luminescence, 48 h; AID 686979; 420,000 tested, 12% active; note: % is set by controls: 0 for no effect and ±100 for the full control effect; nearly all actives have a fitted effect of over 55% in size
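Chicken DT40 Tdp1-/- cells stably complemented with human TDP1 were seeded at 400 cells/well in medium containing 20 nM camptothecin, exposed to pin-transferred compounds, and grown at 37 °C for at least 48 hr. Viability was read as ATP luminescence.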
ClpP mod: qHTS Assay for Activators of ClpP. ATP-dependent Clp protease proteolytic subunit (Bacillus subtilis (strain 168)), P80244. purified B. subtilis ClpP, FRET peptide cleavage, 20 min. Potency, µM (titrated, usually from 57.5 µM), inactives show at the highest dose activity change, negative = active. 340,000 tested, 1.9% active. AID 651965, 2013; active = well fitted falling curve with a large enough effect; inconclusive = small, poorly fitted or top-dose-only effect; inactive = no such curve, though single readings can be large or run the other way; note: the source files actives as falling curves though it sought activators and does not explain the sign; nearly all actives have a fitted effect of over 65% in size
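ClpP 10 microg/mL final, pH 8 Tris/KCl buffer with BSA, glycerol, Tween-20; compound pinned in; FRET-FV substrate; RT 20 min; Ex320/Em430; ΔFRET vs ADEP 5.8 microM, DMSO, no enzyme.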
TDP1 inh: inhibitors of human tyrosyl-DNA phosphodiesterase TDP1; AID 485290; Potency, µM (highest dose often 130 µM), inactives show at the top dose activity change, negative = inhibition, actives largely listed as inhibitors; Q9NUW8; recombinant TDP1, AlphaScreen DNA substrate cleavage; 350,000 tested, 0.28% active; note: % is set by controls: 0 for no effect and ±100 for the full control effect; nearly all actives have a fitted effect of over 40% in size
Target sequence (Q9NUW8 whole entry, looked up): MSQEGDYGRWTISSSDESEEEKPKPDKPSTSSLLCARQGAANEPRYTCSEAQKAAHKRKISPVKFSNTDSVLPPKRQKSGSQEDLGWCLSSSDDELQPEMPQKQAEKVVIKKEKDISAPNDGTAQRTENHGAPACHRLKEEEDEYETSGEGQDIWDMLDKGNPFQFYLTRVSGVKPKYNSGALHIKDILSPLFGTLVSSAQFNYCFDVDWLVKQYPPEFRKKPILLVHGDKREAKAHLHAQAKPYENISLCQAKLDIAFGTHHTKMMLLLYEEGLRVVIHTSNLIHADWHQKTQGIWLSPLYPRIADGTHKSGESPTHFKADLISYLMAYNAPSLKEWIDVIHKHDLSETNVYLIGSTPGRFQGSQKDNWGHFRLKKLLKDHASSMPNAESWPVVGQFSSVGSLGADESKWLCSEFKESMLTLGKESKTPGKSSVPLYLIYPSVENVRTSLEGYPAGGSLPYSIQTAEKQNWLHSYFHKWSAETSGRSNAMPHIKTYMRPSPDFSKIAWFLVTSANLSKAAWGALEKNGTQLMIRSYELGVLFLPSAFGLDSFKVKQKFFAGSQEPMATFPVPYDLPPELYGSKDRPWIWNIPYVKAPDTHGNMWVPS
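Recombinant E. coli-expressed Tdp1 (1 nM) preincubated with compound 15 min at RT, then 5'-biotin/3'-phosphotyrosine-FITC DNA substrate (15 nM) added for 5 min. AlphaScreen beads (10 ug/ml) added, 10 min RT; tyrosine-FITC cleavage read as signal loss.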
DT40 TDP1 no CPT: qHTS for Inhibitors of human tyrosyl-DNA phosphodiesterase 1 (TDP1): qHTS in cells in absence of CPT; DT40 Tdp1-/- hTDP1 cells, no CPT, ATP luminescence, 48 h; Potency, µM (highest dose often 46.2 µM), for the others: top-dose activity change, negative = growth inhibition, actives largely listed as inhibitors; 420,000 tested, 15% active; AID 686978, 2013; note: % is set by controls: 0 for no effect and ±100 for the full control effect; nearly all actives have a fitted effect of over 55% in size
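Compound effects on proliferation are scored in DT40 Tdp1-/-;hTDP1 cells in the absence of CPT. ATP levels (CellTiter-Glo luminescence) are recorded after a ≥48 hr, 37 °C incubation.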
Active calls of the source: *; ? = inconclusive; · = not tested or not shown; [ ] = another dose, or the depositor's remark. Most compounds without a hit are left out; they make up all but 17% or so of the library. Unless noted, calls come from the whole dose curve; as a rule, active = well fitted curve in the direction sought with a large enough effect; inconclusive = small, poorly fitted or top-dose-only effect, or another doubt; inactive = no such curve, though single readings can be large; an effect the other way counts as inactive or inconclusive. Potency is the fitted concentration of half-maximal effect.

SMILES	DT40 TDP1 CPT	ClpP mod	TDP1 inh	DT40 TDP1 no CPT
COc1ccc(OCCOCCN2CCOCC2)cc1	-13.6%	0.4%	-5.3%	2.3%
CC(=O)Nc1nc2n(n1)C(c1ccc(F)cc1)C=C(c1ccccc1)N2 (centres undefined)	?	?	11.7%	17.8µM*
CCOc1ccc(N(CC(=O)Nc2ccccc2OC)S(C)(=O)=O)cc1	?	-0.7%	·	?
C=C1C=C(C(F)F)n2ncc(C(=O)NCc3ccc(F)cc3)c2N1	?	-3.3%	·	?
COc1ccc(C2=CCCCCC2)cc1OC	?	-2.5%	·	11.6µM*
CCc1nc(N)nc(N)c1-c1ccc(Cl)cc1	0.944µM*	-2.7%	2.7%	0.651µM*
Cc1ccc(NC(=O)Cn2nc(C(F)(F)F)c3c2CCC3)cc1C	?	1.5%	-4.2%	?
Cc1ccc(C2/C=C\CC(NC(=O)OCC3c4ccccc4-c4ccccc43)CC(=O)N2Cc2ccccc2)cc1 (centres undefined)	?	-1.4%	-0.4%[56.1 µM]	16.4µM*
Cc1c(Cl)cccc1NC(=O)CSc1ncnc2c1cnn2CCc1ccccc1	-27.2%	-1.3%	0.0%	?
COc1ccc(CNC(=O)CCn2c(=O)[nH]c3ccccc3c2=O)cc1	12.7%	28.2µM*	-2.7%	2.5%
CCCCCCCCCC[N+](C)(C)CC/C=C1/c2ccccc2Sc2ccc(Cl)cc21	5.17µM*	-2.6%	·	3.66µM*
COc1cc(/C=C/C(=O)N2CCN(C)CC2)cc(S(=O)(=O)N2CCc3ccccc32)c1OC	-0.9%	-1.2%	0.6%	15.8%
COc1cc(-c2nc(S(=O)(=O)c3ccc(C)cc3)c(N3CCOCC3)o2)cc(OC)c1OC	11.6µM*	?	11.6%	9.2µM*
O=C(Cn1c(-c2cccs2)cc2ccccc21)NCCCN1CCN(c2ccccc2F)CC1	23.1µM*	?	2.5%	16.4µM*
CCC(=O)N1c2ccc(S(=O)(=O)N(CCO)Cc3ccccc3)cc2CC1C (centres undefined)	?	-0.2%	4.1%	-19.8%
COC(=O)c1ccc(C23CC4(C2)[C@H](CN(CC2CCCCC2)[C@@H]4c2ccccc2)C3c2ccccc2)cc1 (some centres undefined)	25.9µM*	-2.7%	9.9%	?
CCOC(=O)N1CCN(CC(=O)Nc2nnc(C(F)(F)F)s2)CC1	-11.8%	1.1%	·	1.3%
Cc1ccc2nc(-c3ccccn3)c(Nc3ccccc3C)n2c1	16.4µM*	-2.9%	10.5%	10.3µM*
COC(=O)[C@@]12C[C@@H](CC(=O)NCCc3ccccc3OC)C(=O)N(Cc3cccc4ccccc34)C1=CCC(C)(C)C2	?	-5.7%	·	?
COC(=O)[C@]12CCCCC=C1N(Cc1ccc3c(c1)OCO3)C(=O)[C@H](CC(=O)NCc1ccc(C)o1)C2	?	-0.9%	·	?
COc1cc(C2Nc3ccc4ncccc4c3C3=C2C(=O)CCC3)ccc1O (centres undefined)	5.8µM*	-7.3%	5.3%	3.66µM*
Cc1sc2ccccc2[n+]1CC(=O)c1ccccc1	?	0.6%	·	18.4µM*
COc1ccc(N(CC(=O)NCCSc2ccccc2)S(=O)(=O)c2ccccc2)c(OC)c1	?	0.9%	1.4%	13µM*
COc1ccc(NC(=O)Nc2nnc(-c3ccccc3SCc3ccccc3)s2)cc1	18.4µM*	?	0.7%	6.51µM*
CC(=O)c1sc(NC(=O)C2CC(=O)N(Cc3ccco3)C2)nc1-c1ccccc1 (centres undefined)	-11.3%	1.1%	0.2%	-23.4%
SMILES	DT40 TDP1 CPT	ClpP mod	TDP1 inh	DT40 TDP1 no CPT
COc1cc(S(=O)(=O)N2CCCCC2)ccc1NC(=O)c1ccccc1Cl	16.4µM*	-3.6%	2.4%	16.4µM*
COc1ccc(Oc2nc(-c3ccccn3)nc3ccccc23)cc1	3.26µM*	0.5%	10.6%	4.11µM*
Ic1ccc(N2CCN(Cc3c[nH]c4ncccc34)CC2)cc1	11.2µM*	-5.9%	-10.7%[56.1 µM]	3.26µM*
CN(c1ccc(C(=O)NCCSC(C)(C)C)cc1)S(=O)(=O)c1ccccc1	?	·	8.6%	?
NC(=O)[C@@H]1CCCN1	·	·	6.1%	·
CN1CCCN(C(=O)c2c(F)cccc2Cl)CC1	-29.7%	-1.4%	1.8%	21.1%
Cc1ccc(C(=O)Nc2c(-c3ccc(Cl)cc3)[nH][nH]c2=O)cc1	-20.5%	-2.1%	·	16.0%
COc1ccc(N(CC(=O)NCc2cccnc2)S(=O)(=O)c2ccccc2)c(OC)c1	?	1.4%	·	?
CN(Cc1c(F)cccc1Cl)C(=O)c1cccc(S(=O)(=O)N2CCN(Cc3ccccc3)CC2)c1	20.6µM*	-3.6%	·	?
Cc1ccc(C(=O)NCCNC(=O)COc2ccc(C)c(C)c2)cn1	7.1%	·	2.1%	8.4%
O=C(Nc1nc2ccc(S(=O)(=O)N3CCCC3)cc2s1)c1ccccn1	6.51µM*	-5.5%	7.5%	2.91µM*
Cc1cc(C)cc(-n2cnc3cc(C(=O)NCCc4ccccc4)ccc32)c1	?	-9.5%	13.0%	?
Cc1ccc(Cl)cc1NC(=O)Cn1c(=O)n(Cc2ccc(C(=O)NCc3ccc4c(c3)OCO4)cc2)c(=O)c2ccccc21	-22.4%	11.2µM*	0.9%	-15.9%
COc1ccccc1NC(=O)CSc1nnc(NC(=O)Nc2ccc(C)cc2)s1	?	-0.3%	2.6%	?
CCC1=C(OC(=O)N(CC)CC)N2C(=O)OC(=NCCc3c[nH]c4ccccc34)[C@]2(Cc2ccccc2)[C@H]2C1=CC[C@H]1C(=O)NC(=O)[C@H]12	?	-0.9%	17.7%	16.4µM*
CCc1ccc2nc(NC(=O)c3ccc(N4C(=O)CCC4=O)cc3)sc2c1	-26.9%	·	·	-11.4%
Cc1ccc(NC(=O)C2CCCN(C(=O)c3ccc(Cl)cc3)C2)cc1C (centres undefined)	4.11µM*	2.4%	3.0%	2.91µM*

High-throughput results deposited in PubChem BioAssay by National Center for Advancing Translational Sciences (NCATS).
